Calls of active or inactive are those of the source. How the source made its calls: active means hit-call score of the fitted dose curve at least 0.9, where 1 is the maximum; inactive means score below 0.9.
Tests used:
[1] = read-out: Interleukin-8 (IL8), CXCL8 (gene 3576); test: BSK_CASM3C_IL8: BioMAP Diversity Plus: CASM3C Assay for Interleukin-8 (IL8) Biomarker Activity (AID 2283042); details: primary human coronary artery smooth muscle cells; actives raise or lower the signal;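 further: IL-8 protein level quantified by ELISA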
[2] = read-out: Human Leukocyte Antigen - DR isotype (HLADR), HLA-DRA (gene 3122); test: BSK_CASM3C_HLADR: BioMAP Diversity Plus: CASM3C Assay for Human Leukocyte Antigen - DR isotype (HLADR) Biomarker Activity (AID 2283043); details: primary human coronary artery smooth muscle cells; actives raise or lower the signal;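 further: cell-surface HLA-DR protein level quantified by ELISA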
[3] = read-out: Macrophage colony-stimulating factor (MCSF), CSF1 (gene 1435); test: BSK_CASM3C_MCSF: BioMAP Diversity Plus: CASM3C Assay for Macrophage colony-stimulating factor (MCSF) Biomarker Activity (AID 2283044); details: primary human coronary artery smooth muscle cells; actives raise or lower the signal;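 further: M-CSF protein amount quantified by ELISA after 24 h exposure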
[4] = read-out: Low-density lipoprotein receptor (LDLR), LDLR (gene 3949); test: BSK_CASM3C_LDLR: BioMAP Diversity Plus: CASM3C Assay for Low-density lipoprotein receptor (LDLR) Biomarker Activity (AID 2283045); details: primary human coronary artery smooth muscle cells; actives raise or lower the signal;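 further: LDLR protein level on the cell surface quantified by ELISA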
[5] = read-out: Monocyte Chemoattractant Protein-1 (MCP1), CCL2 (gene 6347); test: BSK_CASM3C_MCP1: BioMAP Diversity Plus: CASM3C Assay for Monocyte Chemoattractant Protein-1 (MCP1) Biomarker Activity (AID 2283046); details: primary human coronary artery smooth muscle cells; actives raise or lower the signal;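 further: MCP-1 level quantified by ELISA 24 h after dosing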
[6] = BSK_CASM3C_Proliferation: Cell Proliferation Assessment in the BioMAP Diversity Plus: CASM3C Assay (AID 2283047); details: primary human coronary artery smooth muscle cells;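 further: sulforhodamine B total protein stain as relative cell number at 560 nm; sub-confluent cells exposed 48 h before staining; fitted both ways against DMSO so gain or loss of cell number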
[7] = read-out: Monokine induced gamma interferon (MIG), CXCL9 (gene 4283); test: BSK_CASM3C_MIG: BioMAP Diversity Plus: CASM3C Assay for Monokine induced gamma interferon (MIG) Biomarker Activity (AID 2283048); details: primary human coronary artery smooth muscle cells; actives raise or lower the signal;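 further: MIG protein level measured by ELISA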
[8] = read-out: serum amyloid A (SAA), SAA1 (gene 6288); test: BSK_CASM3C_SAA: BioMAP Diversity Plus: CASM3C Assay for serum amyloid A (SAA) Biomarker Activity (AID 2283049); details: primary human coronary artery smooth muscle cells; actives raise or lower the signal;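 further: SAA protein level quantified by ELISA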
[9] = BSK_CASM3C_SRB: Viability Assessment in the BioMAP Diversity Plus: CASM3C Assay (AID 2283050); details: primary human coronary artery smooth muscle cells;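 further: total protein by SRB staining as cytotoxicity measure in parallel cultures; cells exposed to compound for 24 h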
[10] = read-out: Thrombomodulin, THBD (gene 7056); test: BSK_CASM3C_Thrombomodulin: BioMAP Diversity Plus: CASM3C Assay for Thrombomodulin Biomarker Activity (AID 2283051); details: primary human coronary artery smooth muscle cells; actives raise or lower the signal;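 further: thrombomodulin protein level measured by ELISA 24 h after dosing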
[11] = read-out: Tissue Factor, F3 (gene 2152); test: BSK_CASM3C_TissueFactor: BioMAP Diversity Plus: CASM3C Assay for Tissue Factor Biomarker Activity (AID 2283052); details: primary human coronary artery smooth muscle cells; actives raise or lower the signal;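 further: cell surface tissue factor protein level read by ELISA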
[12] = read-out: Interferon-gamma inducible Protein 10 (IP10), CXCL10 (gene 3627); test: BSK_hDFCGF_IP10: BioMAP Diversity Plus: hDFCGF Assay for Interferon-gamma inducible Protein 10 (IP10) Biomarker Activity (AID 2283053); details: primary human foreskin fibroblasts; actives raise or lower the signal
In short: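 IP-10 levels, quantified by ELISA, are taken from human foreskin fibroblast cultures 24 h after chemical treatment, with DMSO serving as negative control and baseline for bidirectional analysis.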

[13] = read-out: Urokinase-type plasminogen activator receptor (uPAR), PLAUR (gene 5329); test: BSK_CASM3C_uPAR: BioMAP Diversity Plus: CASM3C Assay for Urokinase-type plasminogen activator receptor (uPAR) Biomarker Activity (AID 2283054); details: primary human coronary artery smooth muscle cells; actives raise or lower the signal;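 further: cell-surface uPAR protein level quantified by ELISA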
[14] = read-out: Vascular cell adhesion molecule 1 (VCAM1), VCAM1 (gene 7412); test: BSK_CASM3C_VCAM1: BioMAP Diversity Plus: CASM3C Assay for Vascular cell adhesion molecule 1 (VCAM1) Biomarker Activity (AID 2283055); details: primary human coronary artery smooth muscle cells; actives raise or lower the signal;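 further: VCAM-1 protein level quantified by ELISA on the cells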
[15] = read-out: Collagen III, COL3A1 (gene 1281); test: BSK_hDFCGF_CollagenIII: BioMAP Diversity Plus: hDFCGF Assay for Collagen III Biomarker Activity (AID 2283056); details: primary human foreskin fibroblasts; actives raise or lower the signal
In short: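 ELISA readout of Collagen III in human dermal (foreskin) fibroblasts, taken 24 h post-treatment. Gain or loss relative to DMSO vehicle fitted in both directions.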

[16] = read-out: Epidermal growth factor receptor (EGFR), EGFR (gene 1956); test: BSK_hDFCGF_EGFR: BioMAP Diversity Plus: hDFCGF Assay for Epidermal growth factor receptor (EGFR) Biomarker Activity (AID 2283057); details: primary human foreskin fibroblasts; actives raise or lower the signal
In short: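 Measured by ELISA: EGFR levels on primary human foreskin fibroblasts 24 h after chemical treatment, analysed relative to DMSO with bidirectional fitting.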

[17] = read-out: Interleukin-8 (IL8), CXCL8 (gene 3576); test: BSK_hDFCGF_IL8: BioMAP Diversity Plus: hDFCGF Assay for Interleukin-8 (IL8) Biomarker Activity (AID 2283058); details: primary human foreskin fibroblasts; actives raise or lower the signal
In short: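 IL-8 levels read by ELISA at 24 hours after dosing human skin fibroblast cultures. Parallel SRB staining assessed overt cytotoxicity, and gain or loss of signal was fitted against DMSO control.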

[18] = BSK_hDFCGF_Proliferation: Cell Proliferation Assessment in the BioMAP Diversity Plus: hDFCGF Assay (AID 2283059); details: primary human foreskin fibroblasts;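 further: curves fitted for both rise and fall of signal versus DMSO baseline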
In short: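 Total protein read at 560 nm after 0.1% SRB staining of TCA-fixed human skin fibroblasts, […]. Activity is fitted in both directions relative to DMSO as baseline.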

[19] = read-out: Macrophage colony-stimulating factor (MCSF), CSF1 (gene 1435); test: BSK_hDFCGF_MCSF: BioMAP Diversity Plus: hDFCGF Assay for Macrophage colony-stimulating factor (MCSF) Biomarker Activity (AID 2283060); details: primary human foreskin fibroblasts; actives raise or lower the signal
In short: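 M-CSF levels read by ELISA at 24 h post-dosing in human skin fibroblasts. Parallel cultures stained with SRB assessed cytotoxicity at the same time point; response fitted in both directions against the DMSO baseline.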

[20] = BSK_hDFCGF_SRB: Viability Assessment in the BioMAP Diversity Plus: hDFCGF Assay (AID 2283061); details: primary human foreskin fibroblasts;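 further: cells exposed to compound for 24 h before the read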
In short: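 Viability was read as total protein: after 10% TCA fixation, wells were stained with 0.1% sulforhodamine B and read at 560 nm. Primary human foreskin fibroblasts were dosed for 24 h, with bidirectional fitting versus DMSO.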

In the case of `CC[C@H](C)[C@@H](C(=O)O)n1sc2ccccc2c1=O`, the outcome [1] is reported as “inactive”, the outcome [2] is reported as “inactive” and the outcome [3] is reported as “inactive”. The outcome [4] was “inactive”, the outcome [5] was “inactive” and the outcome [6] was “inactive”. For the same molecule, the outcome [7] was “inactive”, the outcome [8] was “inactive” and the outcome [9] was “inactive”. For the same molecule, the outcome [10] was “inactive”, the outcome [11] was “inactive” and the outcome [12] was “inactive”. For the same molecule, the outcome [13] was “inactive”, the outcome [14] was “inactive” and the outcome [15] was “inactive”. The outcome [16] was “inactive”, the outcome [17] was “inactive” and the outcome [18] was “inactive”. The outcome [19] was “inactive” and the outcome [20] was “inactive”.

For `O=C(O)Cc1cc(I)c(Oc2cc(I)c(O)c(I)c2)c(I)c1`, the outcome [1] was “inactive”, the outcome [2] was “inactive” and the outcome [3] was “inactive”. The outcome [4] was “inactive”, the outcome [5] was “inactive” and the outcome [6] was “inactive”. For the same molecule, the outcome [7] was “inactive”, the outcome [8] was “inactive” and the outcome [9] was “inactive”. For the same molecule, the outcome [10] was “inactive”, the outcome [11] was “inactive” and the AC50 [12] was 8.02 µM (active). The outcome [13] was “inactive”, the AC50 [14] was 13.4 µM (active) and the AC50 [15] was 4.05 µM (active). The AC50 [16] was 7.78 µM (active), the AC50 [17] was 22.2 µM (active) and the AC50 [18] was 13.4 µM (active). For the same molecule, the AC50 [19] was 14 µM (active) and the AC50 [20] was 12.2 µM (active).

In the case of `COCC(C)O` (stereo not given), the outcome [1] is reported as “inactive”, the outcome [2] is reported as “inactive” and the outcome [3] is reported as “inactive”. For the same molecule, the outcome [4] was “inactive”, the outcome [5] was “inactive” and the outcome [6] was “inactive”. For the same molecule, the outcome [7] was “inactive”, the outcome [8] was “inactive” and the outcome [9] was “inactive”. The outcome [10] was “inactive”, the outcome [11] was “inactive” and the outcome [12] was “inactive”. For the same molecule, the outcome [13] was “inactive”, the outcome [14] was “inactive” and the outcome [15] was “inactive”. The outcome [16] was “inactive”, the outcome [17] was “inactive” and the outcome [18] was “inactive”. For the same molecule, the outcome [19] was “inactive” and the outcome [20] was “inactive”.

With `CCCCCCCCCCCCCCCS(=O)(=O)Oc1ccccc1` the outcome [1] was “inactive”, the outcome [2] was “inactive” and the outcome [3] was “inactive”. The outcome [4] was “inactive”, the outcome [5] was “inactive” and the outcome [6] was “inactive”. For the same molecule, the outcome [7] was “inactive”, the outcome [8] was “inactive” and the outcome [9] was “inactive”. The outcome [10] was “inactive”, the outcome [11] was “inactive” and the outcome [12] was “inactive”. The outcome [13] was “inactive”, the outcome [14] was “inactive” and the outcome [15] was “inactive”. The outcome [16] was “inactive”, the outcome [17] was “inactive” and the outcome [18] was “inactive”. The outcome [19] was “inactive” and the outcome [20] was “inactive”.

For `NC(=O)N(O)[C@@H]1C=C[C@H](Oc2cccc(Oc3ccc(F)cc3)c2)C1`, the outcome [1] was “inactive”, the AC50 [2] was 3.95 µM (active) and the outcome [3] was “inactive”. The outcome [4] was “inactive”, the outcome [5] was “inactive” and the AC50 [6] was 7.17 µM (active). The outcome [7] was “inactive”, the outcome [8] was “inactive” and the outcome [9] was “inactive”. The AC50 [10] was 9.41 µM (active), the outcome [11] was “inactive” and the AC50 [12] was 20 µM (active). For the same molecule, the outcome [13] was “inactive”, the outcome [14] was “inactive” and the outcome [15] was “inactive”. The outcome [16] was “inactive”, the outcome [17] was “inactive” and the AC50 [18] was 13.3 µM (active). The AC50 [19] was 3.97 µM (active) and the outcome [20] was “inactive”.

With `OC1CCC(C2CCCCC2)CC1` (stereo not given) the outcome [1] was “inactive”, the outcome [2] was “inactive” and the outcome [3] was “inactive”. The outcome [4] was “inactive”, the outcome [5] was “inactive” and the outcome [6] was “inactive”. The outcome [7] was “inactive”, the outcome [8] was “inactive” and the outcome [9] was “inactive”. The outcome [10] was “inactive”, the outcome [11] was “inactive” and the outcome [12] was “inactive”. For the same molecule, the outcome [13] was “inactive”, the outcome [14] was “inactive” and the outcome [15] was “inactive”. For the same molecule, the outcome [16] was “inactive”, the outcome [17] was “inactive” and the outcome [18] was “inactive”. The outcome [19] was “inactive” and the outcome [20] was “inactive”.
